# CYP2C19 inhib: inhibitors of human CYP2C19; 96,000 tested, 21% active; inhibition, % at 5 µM; CYP2C19 Supersomes, luciferin-H EGE luminescence, 30 min; P33261;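 active = CYP2C19 inhibition above a set limit at 5 µM in the primary screen, cut at about 50% in these data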
# Target sequence (P33261 whole entry, looked up): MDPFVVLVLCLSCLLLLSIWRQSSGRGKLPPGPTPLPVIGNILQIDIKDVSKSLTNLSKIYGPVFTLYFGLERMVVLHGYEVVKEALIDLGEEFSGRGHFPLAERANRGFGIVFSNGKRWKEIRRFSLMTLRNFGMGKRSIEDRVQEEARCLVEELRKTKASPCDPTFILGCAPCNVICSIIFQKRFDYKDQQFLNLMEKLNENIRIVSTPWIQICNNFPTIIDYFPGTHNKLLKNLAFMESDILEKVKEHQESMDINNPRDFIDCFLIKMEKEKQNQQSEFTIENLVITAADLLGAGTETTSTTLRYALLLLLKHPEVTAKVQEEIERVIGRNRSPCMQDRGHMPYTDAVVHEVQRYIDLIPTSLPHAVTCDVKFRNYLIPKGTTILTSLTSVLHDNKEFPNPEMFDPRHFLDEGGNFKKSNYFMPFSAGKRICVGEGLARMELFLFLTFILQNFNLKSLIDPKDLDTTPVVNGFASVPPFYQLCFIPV
# CYP2C9 inhib: human CYP2C9 inhibition. inhibition, % at 5 µM. 96,000 tested, 20% active. CYP2C9 Supersomes, luciferin-H conversion, luminescence. AID 777. P11712;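 active = blocking of liver enzyme CYP2C9 beyond about 50% at 5 µM, limit read from the data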
# CYP2C19 act: activators of human cytochrome P450 2C19 | P33261 | recombinant CYP2C19, luciferin-H EGE luminescence; stronger effect = higher value; 0 = fully inhibited enzyme, 1 = untreated enzyme | activation factor at 5 µM | 96,000 tested, under 10 active | AID 1025;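 active = activation factor of at least 2 at 5 µM in the primary screen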
# Cav32 inh: human Cav3.2 channel inhibition, primary screen; 100,000 tested, 4% active; B-score at 10 µM; Cav3.2-expressing cells, Fluo-4 calcium fluorescence FDSS; stronger effect = lower value;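 active = single-dose well whose peak fluorescence ratio is a statistical outlier from its plate by either plate-standardised score or position-corrected B-score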
# CYP2C9 activ: CYP2C9 (human) activation; P11712; recombinant CYP2C9, luciferin-H conversion, luminescence; stronger effect = higher value; factor 1 = untreated enzyme, 0 = blocked; activation factor at 5 µM; 96,000 tested, 1.4% active; AID 1024;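 active = activation factor of 2 or more for CYP2C9 at a 5 µM dose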
# Hits are given with their value; . = inactive; / = not tested or not shown. Shown are actives, neighbours in structure and some others; about 27% of the full set was active somewhere.
SMILES,CYP2C19 inhib,CYP2C9 inhib,CYP2C19 act,Cav32 inh,CYP2C9 activ
CCCn1c(=O)c(C(=O)NCc2ccncc2)c(O)c2ccccc21,68,80,.,.,.
Cc1cc(C)cc(OCC(=O)N(Cc2cccs2)C2CCS(=O)(=O)C2)c1 (stereo not given),82,54,.,.,.
Cc1ccc2oc(-c3cccc(NC(=O)C4CCCO4)c3)nc2c1 (stereo not given),.,.,.,.,.
COCCCNC(=O)Cn1nnc(-c2ccc(NC(=O)c3ccc(F)cc3)cc2)n1,.,.,.,.,.
COc1ccc(-c2nn(CC(=O)N(C)C)c(=O)c3ccccc23)cc1,.,.,.,.,.
NC(=O)NCc1ccccc1,/,/,/,.,/
Cc1noc(C)c1S(=O)(=O)N1CCN(c2ccccc2)CC1,80.4,69.4,.,.,.
O=C(c1ccco1)N1CCN(c2nnc(-c3ccccc3)c3ccccc23)CC1,58,.,.,.,.
CCCC1=C(C(=O)OCC)C(c2ccccc2OC)NC(=O)N1 (stereo not given),.,.,.,.,.
C1CNCCOCCNCCN1,.,.,.,.,.
CCN(CC)CCNc1nc(-c2ccccc2)c2c(c1C#N)CC(C)(C)OC2,.,.,.,-3.7,.
CC(=O)Nc1c(I)c(NC(C)=O)c(I)c(C(=O)O)c1I,/,/,/,.,/
COc1ccc(N=C2C(=Nc3ccc(OC)cc3)N(c3ccc(OC)cc3)C(=S)N2c2ccccc2)cc1,.,77.9,.,.,.
N#Cc1c(NC(=O)CSc2n[nH]c(N)n2)oc(-c2ccccc2)c1-c1ccccc1,.,51.3,.,.,.
CCOC(=O)c1c(NC(=O)CSc2nnc(CNc3ccc(F)cc3)o2)sc(C)c1C,.,63,.,-4.6,.
CCOC(=O)C1=C(C)NC(SCC(=O)O)=C(C#N)C1c1ccco1 (stereo not given),.,.,.,.,.
O=C(c1ccc(F)cc1)C(CN1CCOCC1)c1ccccc1 (stereo not given),59,.,.,.,.
COc1cccc(-c2ccc(C#N)c(OC(=O)c3ccc(Cl)cc3)n2)c1,.,.,.,.,.
COc1ccccc1N1CCN(C(=O)c2cc3cc(Br)ccc3oc2=O)CC1,59.2,.,.,.,.
O=C(O)c1cccc(NC(=O)c2ccc3c(c2)C(=O)N(CC2CCCO2)C3=O)c1 (stereo not given),77.4,73.4,.,.,.
Cc1noc(C)c1COC(=O)COc1cccc2c1OC(C)(C)C2,77,68,.,.,.
O=c1c2c3c(sc2nc2n1CCCC2)CCCC3,/,/,/,.,/
COc1ccc(-c2cn3c(C)c(C(=O)N4CCN(c5ccc(F)cc5)CC4)sc3n2)cc1,.,.,.,/,.
CC(C)(C)SCCNS(=O)(=O)c1ccccc1,.,.,.,.,.
CCC(CC)C(=O)c1c[nH]c(C(=O)NCCCN2CCOCC2)c1,.,.,.,/,.
SMILES,CYP2C19 inhib,CYP2C9 inhib,CYP2C19 act,Cav32 inh,CYP2C9 activ
O=C(Nc1ccccc1Cl)N1CCN(c2ccc3nnc(-c4ccc(F)cc4)n3n2)CC1,.,66,.,/,.
O=C(Nc1ccc(Cl)cc1)[C@@H]1[C@@H]2C(=O)N(c3ccc4ccccc4c3)C(=O)[C@@H]2[C@H]2C=CC=NN21,.,.,.,-8.6,.
Cc1n[nH]c(C)c1Sc1ccccc1N=Cc1cc(Cl)cc([N+](=O)[O-])c1O,.,.,.,-6.9,.
CCOC(=O)c1ccc(N2Cc3ccccc3C2=N)cc1,.,84.7,.,.,.
COC(=O)CSc1nnc(C)n1-c1cccc(C#N)c1,.,.,.,.,.
COc1ccc(S(=O)(=O)NC2CCCCC2)c(C)c1C,95.6,.,.,.,.
COc1cccc(C2(O)CCN(C(=O)c3cccs3)CC2)c1,.,.,.,.,.
C=C1CCN([C@@H](C)C(=O)NCCCCCC)S(=O)(=O)c2ccccc21,/,/,/,.,/
NCCCC[C@H](N)c1nnc([C@H](CCC(=O)O)NC(=O)C2CCNCC2)o1,/,/,/,.,/
COc1cccc2cc(C(=O)C3=C(O)C(=O)N(CCN4CCOCC4)C3c3cccs3)oc12 (stereo not given),.,.,.,.,.
CC1(C)CC(=O)c2cnc(NC(=O)CCc3ccccc3)nc2C1,.,.,.,.,.
O=C(/C=C/c1cccs1)c1cc(F)ccc1OC(=O)N1CCOCC1,/,/,/,.,/
Cc1n[nH]c(C)c1S(=O)(=O)N1CCC(C(=O)N2CCn3c2nc2ccccc23)CC1,66,.,.,.,.
O=C(CSc1nnc2scc(-c3ccccc3)n12)Nc1nsc(-c2ccc(Cl)cc2)n1,/,/,/,.,/
c1ccc(CSc2nnc(-c3cccs3)n2Cc2ccco2)cc1,/,/,/,.,/
CC1=CC(C)(C)N(S(=O)(=O)c2ccc(F)cc2)c2ccccc21,58.3,.,.,.,.
O=C1CC(c2ccc(F)c(Br)c2)C2=C(CCCC2=O)N1 (stereo not given),68.7,.,.,.,.
CCOC(=O)c1cccc(S(=O)(=O)N(CCO)Cc2cc3cc(OC)c(OC)cc3[nH]c2=O)c1,.,.,.,.,.
COc1ccc(Cc2nnc(SCC(=O)NC(C)c3ccccc3)o2)cc1 (stereo not given),.,.,.,.,.
O/N=C1\CCCc2nnc3c(c21)CCCC3,.,.,.,.,2.9
CC(C)[C@H]1C=C(C(=O)O)O[C@@H](OCCCCO)C1,/,/,/,.,/
N#Cc1c(NCCCO)nc(-c2ccco2)c2c1CCCC2,61,92,.,.,.
COc1ccc(NC(=O)CCN2CCN(S(=O)(=O)c3ccc(Cl)cc3)CC2)cc1,70.7,75.1,.,.,.
Cc1noc(C)c1S(=O)(=O)N1CCC(Cc2ccccc2)CC1,.,58.9,.,.,.
O=C(Nc1ccccc1Cl)N1CCN(c2ccc3nnc(-c4ccccc4)n3n2)CC1,69,89,.,.,.
SMILES,CYP2C19 inhib,CYP2C9 inhib,CYP2C19 act,Cav32 inh,CYP2C9 activ
CCn1c(SCC(=O)NC2CCCCC2C)nnc1-c1ccc(OC)cc1 (stereo not given),71,68,.,.,.
Cc1cc(SCC(=O)Nc2ccccc2)nc(C)n1,.,.,.,/,.
Cc1nc2ccc(NC(=O)c3cccc(S(=O)(=O)N4CC(C)OC(C)C4)c3)cc2s1 (stereo not given),71,66,.,.,.
CC(C)(C)OC(=O)N1CC(O)CC1C(=O)OCC(=O)c1ccccc1 (stereo not given),/,/,/,.,/
CCOC(=O)C1CCN(Cc2ccc(F)c(Br)c2)CC1,63,.,.,.,.
O=C1CC(c2ccccc2)CN1C(=O)c1ccccc1 (stereo not given),51.6,.,.,.,.
CCN=C(Nc1cccc(F)c1)SC1CC(=O)N(c2ccc(OC)cc2)C1=O (stereo not given),.,59,.,.,.
CC(C)(C)n1nnnc1C(c1cccnc1)N(Cc1ccccc1)Cc1ccco1 (stereo not given),.,73,.,/,.
N#Cc1c(C(F)(F)F)cc(-c2ccco2)nc1SCc1ccncc1,86.7,92.4,.,.,.
COc1cc(CNC2CCCCCC2)cc(OC)c1O,.,.,.,.,.
O=C(NCCCc1ccccc1)c1ccccc1,.,.,.,.,.
